Most compounds without a hit are left out; they make up all but 4.6% or so of the library.
tim10-1 inh – inhibits growth of tim10-1 mutant yeast; S. cerevisiae tim10-1 ts strain growth, BacTiter-Glo, 24 h; actives 2.2% (n = 330,000); AID 463190; inhibition, % at 20 µM;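 active = inhibition of at least 40%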;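 also: mutant grown at 25 °C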
TIM10 inh – growth inhibitors of TIM10 yeast strain. S. cerevisiae TIM10 strain growth, BacTiter-Glo luminescence, 24 h. inhibition, % at 10 µM. actives 1.4% (n = 330,000). AID 463195;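 active = inhibition of 40% or more at the single tested concentration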;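 also: wild-type TIM10 isogenic control strain grown at permissive 25 °C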
SKKanGAS inh – SKKanGAS growth inhibition | actives 1.3% (n = 300,000) | inhibition, % at 7.5 µM | S. pyogenes SKKanGAS, kanamycin growth, BacTiter-Glo, 6 h;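 active = mean replicate score, as percent of positive control median, at least 50; inconclusive = mean below 50 but one replicate at or above 50; inactive = mean and every replicate below 50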;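 also: strain carries kanamycin resistance gene driven by streptokinase promoter and grows in 40 µg/ml kanamycin; loss of luminescence reflects streptokinase promoter inhibition or plain growth inhibition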
tim23-1 inh – tim23-1 yeast growth inhibition; S. cerevisiae tim23-1 growth, BacTiter-Glo luminescence, 24 h; inhibition, % at 20 µM; actives 1.3% (n = 330,000); AID 463212;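 active = growth inhibition of the mutant yeast at or above 50%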;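 also: temperature-sensitive mutant grown at 25 °C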
PfHsp90 set2 – inhibits growth of yeast expressing Plasmodium falciparum Hsp90 | actives 0.32% (n = 310,000) | inhibition, % at 9.4 µM | S. cerevisiae expressing PfHsp90, BacTiter-Glo ATP, 48 h; yeast lacking PDR1 and PDR3 efflux regulators;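 active = every replicate shows inhibition above about 80%, whatever the replicate mean, limit read from the data; inconclusive = mean inhibition reaches the set limit but some replicate falls short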
NLRP3 yeast inh – blocks the NALP3 inflammasome reconstituted in yeast | Yeast reconstituted NLRP3/ASC/caspase-1, beta-gal luminescence, 24 h | inhibition, % at 10 µM | actives 0.39% (n = 330,000) | AID 2825;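 active = inhibition of 50% or more; inactive = inhibition below 50%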
NALP3 yeast conf – NALP3 inhibition confirmation in yeast | shares compounds with NLRP3 yeast inh | yeast expressing human NALP3, luminescence | inhibition, % at 10 µM | actives 81% (n = 1,300) | AID 435006; in the data active = inhibition above about 48%
Casp1-ASC yeast – active in yeast caspase-1-ASC counter-screen for NALP3 inhibitors; shares compounds with NLRP3 yeast inh; yeast expressing Caspase-1-ASC, luminescence counter screen; inhibition, % at 10 µM; actives 66% (n = 1,000)
NALP3 yeast rt – yeast NALP3 inhibition, confirmed on retest | shares compounds with NLRP3 yeast inh | yeast expressing human NALP3, luminescence read-out | inhibition, % at 10 µM | actives 53% (n = 1,000)
Each line names hits and unclear results; the compound was inactive in the other large screens (follow-up assays come after a bar, where shown). Rule as the data show it, unless noted: active = inhibition above about 50%; inactive = the rest.

CCOc1c(OC(C)=O)ccc(/C=C/c2ccc3cccc(OC(C)=O)c3n2)c1[N+](=O)[O-]	SKKanGAS inh 85.1
CCC(C)Sc1ccc(-c2nc3cnccn3c2NC2CCCCC2)cc1 (centres undefined)	SKKanGAS inh 93.1
CCc1ccccc1NC(=O)c1cc(-c2cccs2)on1	NLRP3 yeast inh 56.5 | NALP3 yeast conf 65.0 | Casp1-ASC yeast 59.0 | NALP3 yeast rt 59.8
COc1ccccc1C(=O)Nc1ccc(C(=O)Nc2ccccc2C(=O)O)cc1	SKKanGAS inh 50
CCCN1CCCc2cc(CN)ccc21	NLRP3 yeast inh 53.9 | NALP3 yeast conf 59.8
CCCn1c(=S)[nH]c2cc(C(=O)N3CCN(C4CCCCC4)CC3)ccc2c1=O	none
CCN(CC)S(=O)(=O)c1cc(C)c(C)cc1Br	NLRP3 yeast inh 58.2 | NALP3 yeast conf 54.5 | Casp1-ASC yeast 53.2 | NALP3 yeast rt inactive
COC(=O)c1ccc2nc(Nc3nc4ccc(F)cc4s3)sc2c1	none (no result: tim10-1 inh, TIM10 inh, tim23-1 inh, NLRP3 yeast inh)
CCOc1cccc(C(=O)N/N=C/c2coc3ccccc3c2=O)c1	none
O=C(COc1ccc2c(c1)oc(=O)c1ccccc12)NCCCN1CCOCC1	none
Cc1cc(C)cc(N(CCC#N)C(=O)COC(=O)C2CCN(c3ccc(C(F)(F)F)cn3)CC2)c1	none
CC(OC(=O)c1cccnc1Cl)C(=O)NCc1ccccc1 (centres undefined)	none (no result: SKKanGAS inh)
COc1ccc(Nc2nc(OC)nc(OC)n2)cc1	none
CCN1CCN(Cc2ccc(NC(=O)c3ccc(C)c(NC(=O)c4c[nH]c5cc(C(F)(F)F)ccc5c4=O)c3)cc2C(F)(F)F)CC1	SKKanGAS inh 92.2
CCOC(=O)c1cnn(-c2nc3c(C)cccc3s2)c1C(F)(F)F	SKKanGAS inh 87.5
CCCOc1ccc2c3c(c(=O)oc2c1)CCCC3	NLRP3 yeast inh 55.3 | NALP3 yeast conf 63.3 | Casp1-ASC yeast 78.0 | NALP3 yeast rt 63.6
COc1ccc(B(O)O)c(CN2CCN(C(=O)OC(C)(C)C)CC2)c1	none (no result: tim10-1 inh, TIM10 inh, SKKanGAS inh, tim23-1 inh, NLRP3 yeast inh)
C/C(N)=C(/C#N)C(=O)COC(=O)c1cc(-c2ccc(Br)cc2)nc2ccccc12	SKKanGAS inh 70 (no result: tim10-1 inh, TIM10 inh, tim23-1 inh, NLRP3 yeast inh)
O=C(Nc1nnc(-c2cc(Cl)ccc2Cl)o1)c1ccco1	SKKanGAS inh 73.7
CCOc1ccc(CSCCNC(=S)Nc2ccc(OC)cc2)cc1	NLRP3 yeast inh 67.9 | NALP3 yeast conf 64.5 | Casp1-ASC yeast inactive | NALP3 yeast rt inactive
N#Cc1ccc(NC(=O)Nc2ccc(Cl)cc2)cc1	SKKanGAS inh 55.5, NLRP3 yeast inh 72.0 | NALP3 yeast conf 57.4 | Casp1-ASC yeast inactive | NALP3 yeast rt 59.7
S=C(c1ccc(-c2ccc(Cl)cc2)o1)N1CCCCC1	none
CCOC(=O)N1CCN(S(=O)(=O)c2ccc(C(=O)Nc3nnc(C4CC4)o3)cc2)CC1	none
COc1ccc(N2CCN(CCNC(=O)CCC(=O)NNc3nc4ccccc4c4nc(C)nn34)CC2)cc1	none
O=C(COc1ccc(Cl)cc1Cl)Nc1ccc(C(=O)Nc2ccccc2C(=O)O)cc1	SKKanGAS inh 62
O=C(Nc1nc(-c2ccco2)c(-c2ccco2)s1)c1c(F)cccc1Cl	none (no result: SKKanGAS inh)
COc1ccccc1NC(=O)C1CCCN(c2ncnc3c2nc2n3CCCCC2)C1 (centres undefined)	none
CCC(CC)c1nnc(NC(=O)CCNC(=O)c2ccccc2Cl)s1	none
CN1CCN(c2oc(COc3ccc(-c4ccccc4)cc3)nc2C#N)CC1	NLRP3 yeast inh 59.6 | NALP3 yeast conf 50.2 | Casp1-ASC yeast 75.8 | NALP3 yeast rt 64.5
O=C(Nc1cc(Cl)ccc1O)c1cc(-c2ccco2)on1	NLRP3 yeast inh 50.2 | NALP3 yeast conf 65.7 | Casp1-ASC yeast inactive | NALP3 yeast rt inactive
COC(=O)c1cccc(NC(=S)NCc2ccc(Cl)cc2)c1	SKKanGAS inh 62
CCOC(=O)c1sc2nccc(N(C)C)c2c1N=CNOCc1c(F)cccc1Cl	SKKanGAS inh 52
c1ccc(-n2ncc3c(N4CCCCC4)ncnc32)cc1	NLRP3 yeast inh 59.6 | NALP3 yeast conf 60.7 | Casp1-ASC yeast 69.3 | NALP3 yeast rt 60.8
CC(Sc1nnc(-c2ccncc2)n1C)C(=O)Nc1ccc(N2CCOCC2)cc1 (centres undefined)	none (no result: SKKanGAS inh)
Cc1ccccc1-c1ccc(Nc2ccc(N3CCOCC3)cc2)nn1	NLRP3 yeast inh 63.7 | NALP3 yeast conf 73.7 | Casp1-ASC yeast 59.5 | NALP3 yeast rt 61.5
COc1ccc(-c2cc3nc4ccccc4n3c(N)c2C#N)cc1	SKKanGAS inh 74.1, NLRP3 yeast inh 68.3 | NALP3 yeast conf inactive | Casp1-ASC yeast inactive | NALP3 yeast rt inactive
COc1ccc(-c2nc3cnccn3c2NCc2ccccc2)cc1SC1CCCCC1	SKKanGAS inh 54.8
Cc1cc2ncn(/N=C/c3ccc([N+](=O)[O-])s3)c2cc1C	none (no result: tim10-1 inh, TIM10 inh, tim23-1 inh, NLRP3 yeast inh)
O=C(Cn1ccc(C(F)(F)F)n1)N=Nc1c(O)[nH]c2ccccc12	none
Cc1ccc(-c2nn(-c3ccccc3)cc2CO)cc1	none
O=C(Nc1ccccc1)c1ccc(S(=O)(=O)N2CCCCC2)cc1	NLRP3 yeast inh 51.6 | NALP3 yeast conf 63.5 | Casp1-ASC yeast inactive | NALP3 yeast rt inactive
COc1ccc(C(=O)NNC(=S)NC(=O)c2cccs2)cc1	SKKanGAS inh 88.7, NLRP3 yeast inh 56.1 | NALP3 yeast conf 71.5 | Casp1-ASC yeast inactive | NALP3 yeast rt inactive
N#Cc1nc(COc2ccc(Br)cc2)oc1N1CCCC1	NLRP3 yeast inh 53.9 (no result: PfHsp90 set2) | NALP3 yeast conf 61.8 | Casp1-ASC yeast 50.5 | NALP3 yeast rt inactive
COC(=O)c1ccc(NC(=S)NC(=O)c2c(-c3ccccc3)noc2C)cc1	none
O=C(NNC(=S)NC(=O)c1ccc(Br)cc1)c1ccc([N+](=O)[O-])cc1	SKKanGAS inh 100.2, NLRP3 yeast inh 53.5 | NALP3 yeast conf inactive | Casp1-ASC yeast inactive | NALP3 yeast rt 54.4
Cc1ccc(NC(=O)c2cc(N3C(=O)CCC3=O)ccc2N2CCOCC2)cc1	none
COc1cccc(NC(=S)Nc2cc(C)cc(C)n2)c1	none
COC(=O)c1sc2nc3c(cc2c1N)CCCC3	NLRP3 yeast inh 51.4 | NALP3 yeast conf 65.5 | Casp1-ASC yeast 64.1 | NALP3 yeast rt 58.1
Cn1nc(C(F)(F)F)c2cc(C(=O)Nc3ccc(C(F)(F)F)cc3)sc21	none
O=C(Nc1ccc2c(c1)oc1ccccc12)c1cccnc1	NLRP3 yeast inh 73.7 | NALP3 yeast conf 60.4 | Casp1-ASC yeast inactive | NALP3 yeast rt inactive
CCCCCCCCCCCC1=C(O)C(=O)C=C(O)C1=O	SKKanGAS inh 102 (no result: tim10-1 inh, TIM10 inh, tim23-1 inh, NLRP3 yeast inh)
O=C(NCCCCc1ccccc1)c1ccc(Br)cc1	PfHsp90 set2 111.7, NLRP3 yeast inh 58.7 | NALP3 yeast conf 60.8 | Casp1-ASC yeast inactive | NALP3 yeast rt inactive
Clc1ccc(CNc2ncnc3[nH]ncc23)c(Cl)c1	none (no result: tim10-1 inh, TIM10 inh, SKKanGAS inh, tim23-1 inh, NLRP3 yeast inh)
O=C(Cn1nc2ccccc2n1)N/N=C/c1cc([N+](=O)[O-])ccc1O	SKKanGAS inh 104

Screening results: PubChem BioAssay, several laboratories
